Shown are actives, neighbours in structure and some others; about 1.8% of the full set was active somewhere.
HEK293 tox: cytotoxicity in counter-screen for GLP-1R inverse agonists | HEK293 cAMP-luciferase reporter cells, luminescence, 24 h | Potency, µM (series often up to 38.3 µM), without a hit: at the top dose activity change, negative = inhibition, hits mostly inhibitors | actives 0.13% (n = 410,000) | AID 624418;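 also: loss of luciferase light is scored as toxicity; % is scaled to controls: 0 for no effect and ±100 for the full control effect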
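1536-well qHTS counterscreen of the MLSMR; 200 cells/uL, 12 h pre-incubation, 23 nL cpd, 24 h at 37 deg C 5% CO2, luciferase detection reagent, 12 min RT, luminescence. Inhibition = undesired.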
GLP1R inv ag: acts as inverse agonist at human GLP-1 receptor; AID 624417; Potency, µM (highest dose often 38.3 µM), without a hit: top-dose activity change, negative = inhibition, most hits filed as inhibitors; actives 1.6% (n = 410,000); HEK293 GLP-1R CRE-luciferase, luminescence, 24 h; GLP-1R form is constitutively active; P43220; also: % is scaled to controls: 0 for no effect and ±100 for the full control effect; nearly all actives have a fitted effect of over 55% in size
Target sequence (P43220 whole entry, looked up): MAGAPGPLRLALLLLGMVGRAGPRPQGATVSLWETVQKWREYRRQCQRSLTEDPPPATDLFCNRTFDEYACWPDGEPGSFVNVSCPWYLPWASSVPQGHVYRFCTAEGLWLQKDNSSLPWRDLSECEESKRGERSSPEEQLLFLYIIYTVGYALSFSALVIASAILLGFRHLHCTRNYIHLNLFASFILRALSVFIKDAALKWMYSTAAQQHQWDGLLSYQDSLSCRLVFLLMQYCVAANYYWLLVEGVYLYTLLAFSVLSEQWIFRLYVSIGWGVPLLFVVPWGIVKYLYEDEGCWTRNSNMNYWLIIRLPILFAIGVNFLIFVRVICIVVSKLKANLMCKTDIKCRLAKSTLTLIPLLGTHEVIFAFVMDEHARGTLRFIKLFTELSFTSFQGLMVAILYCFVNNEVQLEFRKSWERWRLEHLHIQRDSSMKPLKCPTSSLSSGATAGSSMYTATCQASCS
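HEK293 cells stably co-expressing a cAMP-responsive luciferase reporter and constitutively active GLP-1R were seeded, incubated 12 h, then exposed to compounds for 24 h at 37 C. Luminescence was read 12 min after detection reagent; inverse agonists lower signal.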
Tb PFK inh: inhibitors of T. brucei phosphofructokinase. O15648. T. brucei PFK, ADP-Glo luminescence. Potency, µM (series often up to 57.5 µM), for the others: at the highest dose activity, negative = inhibition, actives largely listed as inhibitors. actives 0.17% (n = 330,000);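 also: 0% = uninhibited 1x PFK enzyme wells and -100% = no-enzyme wells; nearly all actives have a fitted effect of over 60% in size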
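Activity is normalized to no-enzyme wells (full inhibition) and 1.25 nM enzyme wells (no inhibition). Reaction: 0.5 mM F6P, 0.1 mM ATP, 45 min RT, ADP-Glo luminescence; concentration-response curves fitted and classed by quality.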
Pin1 inhibitor: inhibitors of human Pin1; Pin1 FP peptide displacement, HiFluor488, 10 min; Q13526; actives 0.009% (n = 390,000); Potency, µM (doses to about 115 µM), for inactives: top-dose activity, negative = inhibition, usual class: inhibitors; active = well fitted inhibition curve with a large enough effect in the polarisation, with a control signal flat, not every such curve was filed as active; inconclusive = small, poorly fitted or top-dose-only effect, or effect the other way, or a change in a side signal; inactive = no such curve, though single readings can be large or run the other way; the % refers to the polarisation; also: % is scaled to controls: 0 for no effect and ±100 for the full control effect
Target sequence (Q13526 whole entry, looked up): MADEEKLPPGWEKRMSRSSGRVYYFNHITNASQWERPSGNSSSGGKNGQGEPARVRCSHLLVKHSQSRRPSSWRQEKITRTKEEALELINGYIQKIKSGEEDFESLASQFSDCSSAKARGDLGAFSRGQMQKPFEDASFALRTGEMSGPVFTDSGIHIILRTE
GLP-1R agonist: activates the human GLP-1 receptor; actives 0.007% (n = 380,000); Potency, µM (titrated, usually from 45.6 µM), for the others: at the highest dose activation, most hits filed as activators; HEK293 GLP-1R CRE-luciferase, luminescence, 4-6 h; cells express a hypersensitive GLP-1R form; also: % of control where 0% means no effect
PGK inhibitor: T. brucei PGK inhibition; actives 0.043% (n = 380,000); AID 602233; P07378; Potency, µM (highest dose often 57.5 µM), inactives show top-dose activity change, negative = inhibition, usual class: inhibitors; PGK/GAPDH coupled, Kinase-Glo luminescence, 60 min; also: % is scaled to controls: 0 for no effect and ±100 for the full control effect; nearly all actives have a fitted effect of over 60% in size
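Recombinant glycosomal PGK reaction used 1,3-bisphosphoglycerate generated in-well by GAPDH (100nM final) in 100mM TEA pH 7.6, 5mM MgCl2, 0.01% Tween-20. After 60 minutes at room temperature, ATP was read by Kinase-Glo Plus luminescence end-point.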
Starred values were filed as active, the others as inactive; i = inactive; ? = inconclusive; / = not tested or not shown. Unless noted, calls follow the shape of the dose curve; as a rule, active = well fitted curve in the direction sought with a large enough effect; inconclusive = small, poorly fitted or top-dose-only effect, or another doubt; inactive = no such curve, though single readings can be large; an effect the other way counts as inactive or inconclusive. Potency is read from the fitted curve at half-maximal effect.

SMILES	HEK293 tox	GLP1R inv ag	Tb PFK inh	Pin1 inhibitor	GLP-1R agonist	PGK inhibitor
COc1cccc(C(=O)Nc2nc(-c3nnn(-c4ccccc4C(F)(F)F)c3C)ns2)c1	0%	5.6µM*	/	14%	/	7%
CCOC(=O)N1CCN(C(=O)CSc2cc(C)nc3c(-c4ccccc4OC)c(C)nn23)CC1	?	13µM*	-7%	-3%	6%	/
Cc1ccc(NC(=O)c2cc(S(=O)(=O)NCCC3=CCCCC3)ccc2F)cc1F	-11%	2µM*	3%	3%	1%	8%
COc1ccc(C(=O)Nc2ccccc2-c2ccccc2)cc1Cl	-3%	?	1%	4%	13%	-1%
O=C(CN1C=NS(=O)(=O)c2ccccc21)Nc1ccc(F)cc1	-4%	-2%	/	1%	/	-2%
C=Cc1ccc(Cn2c(C(=O)O)c(CNCc3cc(OC)ccc3OC)c3ccc(C)cc32)cc1	-9%	4%	/	2%	/	-7%
Cc1cccc2cc3c(nc12)SC(=NCC1CCCO1)N(Cc1ccco1)C3 (stereo not given)	?	?	-1%	?	-18%	3%
CN(C)CCCN(C(=O)c1ccc2c(c1)CCCC2)c1nc2cc3c(cc2s1)OCO3	?	2µM*	3%	-10%	9%	2%
C=CCNC(=S)Nc1sc2c(c1C(=O)OCC)CC(C)(CC)OC2 (stereo not given)	10µM*	-3%	2%	7%	1%	-1%
CC(C)C1C(=O)N(Cc2cn(Cc3ccco3)nn2)CCS(=O)(=O)N1Cc1ccc(-c2ccccc2)cc1 (stereo not given)	6%	?	/	/	-2%	-3%
O=c1[nH]c(NCCO)nc2c1C1(CCCC1)Cc1ccccc1-2	-14%	-6%	-1%	4%	-10%	-7%
CC(=NNC(N)=S)c1ccc2cc3c(cc2c1)OCO3	?	2.8µM*	/	/	18%	-2%
COc1ccc2c(c1)CC/C2=N\OC(=O)c1ccccc1OC	10µM*	42%	0%	0%	11%	/
Cn1cc(S(=O)(=O)N2CCCCC2)cc1C(=O)Nc1ccc(OC(F)(F)F)cc1	12%	-11%	/	1%	0%	-4%
CC(NCC(=O)Nc1ccccc1C(=O)NC1CC1)c1cccs1 (stereo not given)	-8%	13%	-5%	-5%	18%	-8%
Cc1c(P(=S)(c2ccccc2)c2ccccc2)[n+]2ccccc2n1Cc1ccccc1	/	/	/	1%	/	/
COc1ccc(N(Cc2cc3cccc(C)c3[nH]c2=O)C(=O)c2cccc(Cl)c2)cc1	4%	6%	/	14%	/	11%
COc1ccc(F)c(CN2CCC(CO)(Cc3cccc(C(F)(F)F)c3)CC2)c1	-3%	?	-3%	4%	11%	i
Cc1ccccc1-n1nnnc1SCC(=O)Nc1ccc(N2CCN(C)CC2)cc1	-19%	1µM*	1%	-1%	-5%	i
COc1cccc(CNc2nc(NC(C)C)nc3ccsc23)c1OC	?	11µM*	/	/	-2%	/
Cc1ccccc1C(=O)NC1CC(C)(C)NC(C)(C)C1	2%	0%	0%	2%	-7%	-4%
CCOC(=O)c1ccc(Nc2ncnc3c2cnn3C)cc1	?	56%	4%	0%	13%	4%
CCOC(=O)C1CCCc2c1[nH]c1ccc(Cl)cc21 (stereo not given)	1%	?	-4%	-8%	0%	5%
CCc1ccc(/C=C2/Sc3ccccc3N(CC(=O)NCCCN3CCOCC3)C2=O)cc1	-10%	8.9µM*	-2%	2%	-3%	-4%
O=[S+]([O-])(c1ccc2ncsc2c1)N1CCN([S+](=O)([O-])c2c(F)cccc2F)CC1	/	/	/	1%	/	/
SMILES	HEK293 tox	GLP1R inv ag	Tb PFK inh	Pin1 inhibitor	GLP-1R agonist	PGK inhibitor
CC1=C(C(=O)Nc2ccccc2C(=O)NC2CCCCC2C)SCCO1 (stereo not given)	0%	10µM*	1%	-12%	1%	-5%
CN(Cc1ccccc1)C(=O)c1ccc2c(c1)OCO2	6%	5%	0%	3%	12%	i
CCN1CCN(Cc2ccc(NC(=O)c3cc(NC(=O)C(=O)c4c[nH]c5ccccc45)cc(OC)c3)cc2C(F)(F)F)CC1	?	10µM*	1%	15%	-15%	-3%
O=C1c2[nH]nc(-c3ccccc3O)c2C(c2cccc(Br)c2)N1Cc1ccncc1 (stereo not given)	?	13µM*	/	-3%	/	-3%
Cc1ccc(-n2ncc3c(N(CC(C)C)CC(C)C)ncnc32)c(C)c1	1%	2.8µM*	/	-3%	/	-9%
CC(=O)c1cc2c(s1)c1cnn(Cc3ccccc3F)c(=O)c1n2C	/	/	/	-4%	/	/
O=C(O)C1CCN(c2nc(-c3ccc(Br)cc3)cs2)CC1	/	/	/	2%	/	/
Fc1ccc(-c2csc3ncnc(N4CCN(c5ccccc5)CC4)c23)cc1	2%	13µM*	-2%	19%	13%	1%
O=C(c1ccc2c(=O)n(CCc3ccccc3)c(=O)[nH]c2c1)N1CCN(C(=O)c2ccco2)CC1	/	/	/	-4%	/	/
N[C@@H](C(=O)N[C@@H]1C(=O)N2C(C(=O)O)=C(CSc3cn[nH]n3)CS[C@H]12)c1ccc(O)cc1	/	/	/	/	0%	/
COc1ccc(N(CC(=O)Nc2cc(C)ccc2C)S(=O)(=O)c2ccc(OC)c(OC)c2)cc1	26%	15%	/	12%	/	4%
Cc1cc(C)cc(NC(=O)c2cc(S(=O)(=O)NCCC3=CCCCC3)ccc2F)c1	-7%	?	/	?	/	0%
CC(=O)c1ccc(NC(=O)C(C)n2nc(-c3ccccc3)c3cc(Cl)ccc32)cc1 (stereo not given)	-28%	6.3µM*	-6%	19%	-6%	-2%
CCC(=O)N(CCC(c1ccccc1)c1ccc2c(c1)OCO2)Cc1ccc(OC(C)C)cc1 (stereo not given)	-12%	13µM*	/	8%	-4%	-1%
OC(COc1ccccc1)CN1CCCCC1 (stereo not given)	6%	7%	/	-5%	8%	-2%
Cc1ccc(C)c(OCc2cc(C(=O)N3CCN(c4ccccc4C)CC3C)no2)c1 (stereo not given)	8%	2.5µM*	-10%	39%	-7%	-6%

Compound activity: PubChem, National Center for Advancing Translational Sciences (NCATS)
